Usually viability stands for a read-out of living cells in per cent, often relative to untreated cells. Usually inhibition stands for the drop in the measured response relative to a control, in per cent.

Results filed as inconclusive are left out. The source made the active and inactive calls.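 Rule for the calls, unless noted: active = viability increase at or above a cutoff of the median across tested compounds plus 3 SD (cut at about 8.5% in these data, passing the limit was not always enough); inconclusive = some gains above the cutoff, reason not given; inactive = the rest.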

A short description of test [1]: reducers of endogenous Her2 protein level, primary screen, SKBR3 breast tumor cells, AlphaScreen, ATP viability (AID 461;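 active = Her2 level under about 52% in both replicate screens, with viability over 70% of control, limit read from the data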;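 for Her2 level: lower value means less Her2 protein in the cells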;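 for viability: percent of carrier control wells set as 100% viability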). The conditions noted are these: 18-24 h, measured here: SKBR3 viability, ATP luminescence, at 10 µM. On the technique in general: Bead proximity is the source of the signal in Alpha formats.
Test [2] deals with Receptor tyrosine-protein kinase erbB-2 (Homo sapiens) (UniProt P04626). The description is as above. The settings on record: 18-24 h, at 10 µM, stronger effect = lower value.
The nature of test [3]: SK-BR-3 cell growth inhibitors, pilot screen, 24 h, human (AID 572;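 active = viability at or below 10% of carrier control in both of two separate runs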;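 note: compound exposure lasted between 18 and 24 h rather than exactly 24 h; 100% = carrier-treated control wells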). The settings on record: SK-BR-3 viability, CellTiter-Glo luminescence, at 10 µM, stronger effect = lower value.
Test [4] is described as follows: HUVEC growth inhibition – cell-based, human, primary screen (AID 575;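 active = viability at or below 30% in both replicate assays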;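 note: 100% = median of untreated cell wells with 0.1% DMSO on each plate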). The settings on record: HUVEC proliferation, CellTiter-Glo luminescence, 72 h; at 10 µM; stronger effect = lower value. A general note: ATP-based viability assays read luminescence as a measure of living cells.
Test [5] is described as follows: growth inhibitors of H69AR lung tumor, primary screen, human, duplicate replicates (AID 580;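 active = viability at or under a set limit in both replicates, limit being median viability minus 3 SD, cut at about 48% in these data, passing the limit was not always enough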;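 note: 100% = mean luminescence of untreated wells and 0% = no signal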). The conditions noted are these: H69AR lung tumor cells viability, ATP luminescence, 72 h; at 10 µM; stronger effect = lower value.
A short description of test [6]: reversal of MRP1-mediated doxorubicin resistance, pilot screen, H69AR cells, doxorubicin co-treatment (AID 601;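 active = viability loss from added drug above about 55%, and viability with drug at most 40%, in both replicates, limit read from the data, passing the limit was not always enough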). The settings on record: CellTiter-Glo, 72 h, at 10 µM; for differential viability (reversal): stronger effect = higher value.
The nature of test [7]: 384-well plate pilot, post-Golgi transport modulator project, inhibition of yeast transport mutant growth (AID 636; in the data active = inhibition above about 31%). The conditions noted are these: absorbance 615 nm, about 18 h, stronger effect = higher value.
Test [8] is described as follows: growth suppression of yeast trafficking mutant, preliminary HTS, modulators of trafficking downstream of Golgi apparatus project, 1536-format plate, OD 615 nm (AID 637; in the data active = inhibition above about 30%). The settings on record: yeast transport mutant growth, absorbance 615 nm, 18 h; stronger effect = higher value.
Test [9] in a line: OD615 S. cerevisiae growth inhibition, permissive medium, pilot counter-assay, permissive growth control for S. cerevisiae lifespan shortening project (AID 705;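 active = growth inhibition above 25% in both replicates, a cutoff set 3 SD above the mean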). The conditions noted are these: OD615, 24 h, at 10 µM, stronger effect = higher value.
Test [10] is described as follows: Restrictive medium S. cerevisiae growth inhibition, OD615, pilot screen of yeast lifespan reduction project, restrictive growth control (AID 706;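 active = growth inhibition above a set limit, 3 SD over mean compound inhibition, in both replicates, cut at about 43% in these data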;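 note: modified DeaD lifespan yeast strain shifted to restrictive glucose medium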). The conditions noted are these: OD615, 48 h, at 10 µM, stronger effect = higher value.
Test [11] in a line: viability gain of MRP-1-high H69AR cells under doxorubicin, pilot screen, MRP-1 activator project, CellTiter-Glo, duplicate (AID 807).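 Note: compound pretreatment 18-22 h then 72 h combined with doxorubicin; 0% = doxorubicin alone and 100% = vehicle without doxorubicin.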 The settings on record: H69AR viability with doxorubicin, CellTiter-Glo luminescence; at 10 µM; stronger effect = higher value.
Test [12] can be described thus: growth suppression of beta-catenin knockout HCT116, pilot screen, human colon tumor cells (AID 823;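 active = cell viability at or below a set limit in both duplicate runs, the limit being the all-compound median minus 4 SD, cut at about 23% in these data, passing the limit was not always enough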;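 note: 0% = wells killed by 20 µM Hyamine and 100% = untreated DMSO cell wells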). The conditions noted are these: CellTiter-Glo, 60 h, at 10 µM, stronger effect = lower value.
The nature of test [13]: growth suppression of PTEN-deleted HCT116, pilot screen, cell-based, HCT116 clonal line, CellTiter-Glo (AID 824;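 active = viability at or below 27.92% in each of two runs, the all-compound median minus 4 SD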;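 note: 0% = 20 µM Hyamine control and 100% = vehicle cell control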). The conditions noted are these: 60 h, at 10 µM, stronger effect = lower value.
Test [14] is described as follows: inhibitors of the yeast RAM network, pilot screen, dse1pr::URA3 reporter, 5-FOA selection (AID 869;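 active = inhibition over a set limit, the all-compound mean plus 3 SD, in both replicate runs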;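 note: 0% = DMSO wells with no growth and 100% = 10 µM 1-NA-PP1 with full growth; RAM network block rescues cells from 5-FOA so hits raise OD615 growth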). The settings on record: S. cerevisiae dse1pr::URA3 5-FOA growth, OD615, 2 d; at 10 µM; stronger effect = higher value; strain carries analog-sensitive mutant Cbk1 kinase.
A short description of test [15]: RAM signaling pathway blockade in yeast – S. cerevisiae, Pdr1DBD-CYC8 efflux-inhibited sensitized strain, primary screen (AID 1298;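 active = RAM network inhibition above 8.4% in each of two replicates, 3 SD over the compound average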;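 note: 0% = DMSO untreated cells without growth and 100% = 10 µM 1-NA-PP1 full growth; higher means more yeast growth rescued from 5-FOA killing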). The conditions noted are these: S. cerevisiae cbk1-as DSE1-URA3 strain, 5-FOA growth OD615, 2 d; at 50 µM; stronger effect = higher value.
The mark [16] stands for this setting: H69AR cells + 2 uM doxorubicin, measured here: viability with 2 uM doxorubicin, stronger effect = lower value.
The mark [17] stands for this setting: H69AR cells, compound alone cytotoxicity.

Sequence of Receptor tyrosine-protein kinase erbB-2 (Homo sapiens) (P04626 whole entry, looked up): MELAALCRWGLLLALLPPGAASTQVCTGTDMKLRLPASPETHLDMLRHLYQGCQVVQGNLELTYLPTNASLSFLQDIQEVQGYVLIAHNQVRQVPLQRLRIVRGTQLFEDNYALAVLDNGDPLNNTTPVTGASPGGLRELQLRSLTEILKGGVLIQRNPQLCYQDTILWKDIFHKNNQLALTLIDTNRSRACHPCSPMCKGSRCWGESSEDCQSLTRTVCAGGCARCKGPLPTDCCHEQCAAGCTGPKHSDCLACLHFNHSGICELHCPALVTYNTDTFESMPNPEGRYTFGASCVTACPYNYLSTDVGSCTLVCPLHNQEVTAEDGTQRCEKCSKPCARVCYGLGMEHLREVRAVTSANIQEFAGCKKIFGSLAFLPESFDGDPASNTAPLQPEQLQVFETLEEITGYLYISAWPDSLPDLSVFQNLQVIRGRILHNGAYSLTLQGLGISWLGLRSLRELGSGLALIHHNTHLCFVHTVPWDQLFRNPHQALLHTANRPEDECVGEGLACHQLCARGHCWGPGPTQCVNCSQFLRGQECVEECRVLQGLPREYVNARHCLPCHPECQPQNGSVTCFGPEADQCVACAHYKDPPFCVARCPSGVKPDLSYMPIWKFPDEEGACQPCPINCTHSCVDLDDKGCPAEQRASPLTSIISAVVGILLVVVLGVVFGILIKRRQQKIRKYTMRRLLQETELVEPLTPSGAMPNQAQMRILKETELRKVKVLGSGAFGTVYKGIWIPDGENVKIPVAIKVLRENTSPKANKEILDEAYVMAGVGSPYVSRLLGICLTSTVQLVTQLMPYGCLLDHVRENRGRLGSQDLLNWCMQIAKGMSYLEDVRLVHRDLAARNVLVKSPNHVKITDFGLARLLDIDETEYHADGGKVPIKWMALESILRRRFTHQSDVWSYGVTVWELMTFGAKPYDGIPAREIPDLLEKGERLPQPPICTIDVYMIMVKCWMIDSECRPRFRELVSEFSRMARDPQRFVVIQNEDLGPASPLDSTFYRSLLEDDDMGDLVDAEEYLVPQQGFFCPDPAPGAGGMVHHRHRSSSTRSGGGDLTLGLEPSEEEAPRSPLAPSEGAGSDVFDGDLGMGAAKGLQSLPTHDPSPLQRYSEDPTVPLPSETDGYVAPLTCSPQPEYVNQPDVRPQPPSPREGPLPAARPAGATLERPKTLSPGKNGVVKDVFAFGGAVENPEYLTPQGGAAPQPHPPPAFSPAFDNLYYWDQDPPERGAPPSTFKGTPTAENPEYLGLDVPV

Turning to `CCOC(=O)C(CC)Sc1ncnc2nc[nH]c12` (centres undefined), the viability in test [1] was 104%; in [3], 104% (inactive); in [4], 103% (inactive); in test [5] it was 101% (inactive); in [6] (setting [16]), 88.2%; in test [6] (setting [17]), 101%. The viability in test [12] is 97.5% (inactive); in test [13], 91.9% (inactive). Further, in test [2], the Her2 level is 106% (inactive). In addition, the differential viability (reversal) in test [6] (H69AR cells + 2 uM doxorubicin) was 13% (inactive). Moreover, the inhibition is 0.13% (inactive) in test [7], -7.27% (inactive) in test [8] and 1.79% (inactive) in test [14]. For the same molecule, the growth inhibition is -11% (inactive) in [9] and -11.7% (inactive) in [10]. Further, the viability increase in [11] was -1.92% (inactive). Moreover, the RAM network inhibition in test [15] is 2.41% (inactive).
`CC(C)C(C(=O)Nc1ccc2c(c1)OCCO2)N1C(=O)c2ccccc2C1=O` (centres undefined): the viability in [1] was 91%; in [3] it was 91% (inactive); in test [4], 99.8% (inactive); in test [5] it was 104% (inactive); in test [6] (setting [16]), 94.8%; in [6] (setting [17]), 104%. The viability in test [12] is 99.1% (inactive); in test [13] it was 97.7% (inactive). In test [2], the Her2 level is 102% (inactive). The differential viability (reversal) in test [6] (H69AR cells + 2 uM doxorubicin) was 8.75% (inactive). For the same molecule, the inhibition in test [7] was 0.77% (inactive); in [8] it was -10.7% (inactive); in test [14] it was 1.34% (inactive). Moreover, the growth inhibition in test [9] is -11.7% (inactive); in test [10], -13.3% (inactive). In test [11], the viability increase was -0.14% (inactive). Besides, the RAM network inhibition in [15] is 2.58% (inactive).
Turning to `CCN(CC)CCN1C(=O)c2oc3ccc(F)cc3c(=O)c2C1c1ccncc1` (centres undefined), the viability was 89.5% in test [1]; 89.5% (inactive) in [3]; 95.6% (inactive) in test [4]; 87.5% (inactive) in test [5]; 83.5% in test [6] (setting [16]); 87.5% in test [6] (setting [17]). In addition, the viability is 96.4% (inactive) in test [12] and 95.9% (inactive) in test [13]. In addition, the Her2 level in [2] is 96.5% (inactive). Moreover, in test [6] (H69AR cells + 2 uM doxorubicin), the differential viability (reversal) was 4.02% (inactive). Moreover, the inhibition in test [7] is -3.2% (inactive); in test [8] it was -8.67% (inactive); in [14] it was 0.78% (inactive). The values for the growth inhibition in test [9] and in test [10] were -0.15% (inactive) and -0.92% (inactive), respectively. For the same molecule, the viability increase in test [11] was 0.69% (inactive). Further, in test [15], the RAM network inhibition is 2.14% (inactive).
Take `Cc1nnc(NC(=O)CSc2cn(CCNC(=O)c3ccccc3)c3ccccc23)s1`: the viability is 83.5% in test [1]; 83.5% (inactive) in test [3]; 75.5% (inactive) in [4]; 80.4% (inactive) in [5]; 66.8% in test [6] (setting [16]); 80.4% in test [6] (setting [17]). Further, the figures for the viability in test [12] and in test [13] were 93.5% (inactive) and 88% (inactive), respectively. Also, the Her2 level in test [2] is 106% (inactive). Moreover, the differential viability (reversal) in [6] (H69AR cells + 2 uM doxorubicin) is 13.6% (inactive). Besides, the inhibition in test [7] was -3.2% (inactive); in [8], -4.17% (inactive); in [14], -0.12% (inactive). Moreover, the growth inhibition in test [9] was 3.24% (inactive); in test [10], 17% (inactive). Further, in test [11], the viability increase was -0.89% (inactive). For the same molecule, the RAM network inhibition in [15] is 1.15% (inactive).
`CCOC(=O)c1cc2c(=O)n3ccccc3nc2n(Cc2ccccc2)c1=N`: the viability in [1] is 77%; in test [3] it was 77% (inactive); in test [4], 84.2% (inactive); in [5], 83.8% (inactive); in test [6] (setting [16]), 88.3%; in test [6] (setting [17]), 83.8%. Further, the viability was 77.1% (inactive) in [12] and 71.1% (inactive) in [13]. The Her2 level in test [2] was 75.5% (inactive). The differential viability (reversal) in test [6] (H69AR cells + 2 uM doxorubicin) was -4.5% (inactive). Moreover, the inhibition was -4.86% (inactive) in [7], -3.28% (inactive) in test [8] and 2.4% (inactive) in test [14]. The growth inhibition in [9] was -1.11% (inactive); in test [10], -8.62% (inactive). The viability increase in test [11] is -3.3% (inactive). In addition, in test [15], the RAM network inhibition was 0.09% (inactive).
Regarding `COc1ccc(C(=O)c2coc3ccc(O)c(CN4CCCCC4)c23)cc1`, the viability was 79.5% in [1]; 79.5% (inactive) in [3]; 66% (inactive) in test [4]; 75.5% (inactive) in [5]; 75.7% in test [6] (setting [16]); 75.5% in test [6] (setting [17]). Moreover, the figures for the viability in [12] and in test [13] were 40.5% (inactive) and 53.3% (inactive), respectively. Besides, the Her2 level in test [2] is 106% (inactive). Also, in [6] (H69AR cells + 2 uM doxorubicin), the differential viability (reversal) is -0.2% (inactive). The figures for the inhibition in test [7], in [8] and in [14] were -3.07% (inactive), 5.33% (inactive) and 0.725% (inactive), respectively. The growth inhibition is -3.45% (inactive) in [9] and -4.88% (inactive) in test [10]. Moreover, the viability increase in test [11] was -4.51% (inactive). Besides, the RAM network inhibition in test [15] is 6.6% (inactive).
For `CCN1CCN(Cc2ccc(NC(=O)Nc3ccccc3)cc2)CC1`, the viability in [1] was 82%; in [3] it was 82% (inactive); in test [4] it was 82.5% (inactive); in [5], 88.7% (inactive); in [6] (setting [16]) it was 89.3%; in test [6] (setting [17]), 88.7%. Further, the viability was 103% (inactive) in test [12] and 98.7% (inactive) in [13]. In test [2], the Her2 level is 106% (inactive). Moreover, in test [6] (H69AR cells + 2 uM doxorubicin), the differential viability (reversal) is -0.57% (inactive). Besides, the inhibition in [7] was 2.82% (inactive); in test [8], 0.33% (inactive); in [14] it was 1.09% (inactive). Further, the growth inhibition in test [9] and in [10] was -11.3% (inactive) throughout. In test [11], the viability increase is 0.37% (inactive). Further, in test [15], the RAM network inhibition is 1.93% (inactive).

Values taken from PubChem BioAssay.
